Laboratory results published in PubChem BioAssay AID624255 (Broad Institute, 2012).
In all, about 77,000 compounds went through this assay and about 4,600 (6%) were called active. Another 1% or so got no clear call; they are omitted. Only a selection was taken, and actives are over-represented in it overall. A number with no mark means an inactive call.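 Rule for the calls: active = mean inhibition above about 93%, with at least 55% of replicates each passing it (limit read from the data, passing the limit was not always enough); inconclusive = only one of those two conditions holds; inactive = neither condition holds.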

Test: T. cruzi intracellular proliferation inhibitors, primary screen, cell-based, beta-gal Tulahuen parasites, NIH3T3 host, luminescence (AID 624255)
Conditions: T. cruzi beta-gal in NIH3T3, GalScreen luminescence, 90 h; at 8.34 µM; stronger effect = higher value

Row | Compound | inhibition
1 | CN(C)C(=O)C[C@@H]1CC[C@H]2[C@@H](COC[C@H](O)CN2C(=O)c2ccncc2)O1 | 24.8%
2 | CC(=O)Nc1ccc2c(c1)C(=O)N(C)[C@@H]1CC[C@@H](CC(=O)NCC3CCCCC3)O[C@@H]1CO2 | 8.56%
3 | Cc1ccc(-c2ccc([C@H]3[C@H](CO)N4CCCCN(Cc5cncnc5)C[C@@H]34)cc2)cc1 | 96% (active)
4 | CC=Cc1ccc2n(c1=O)C[C@H]1[C@H](CO)[C@@H](C(=O)NC3CCCC3)N(Cc3ccncc3)[C@@H]21 (mixture of isomers) | -33.3%
5 | C[C@H]1CN([C@@H](C)CO)C(=O)c2cccc(NS(=O)(=O)c3cn(C)cn3)c2O[C@@H]1CN(C)CC1CCCCC1 | 96.2% (active)
6 | C[C@@H]1CCCCO[C@H](CN(C)S(=O)(=O)c2ccc(Cl)cc2)[C@H](C)CN([C@@H](C)CO)C(=O)c2cc(NS(=O)(=O)c3cccs3)ccc2O1 | 110% (active)
7 | CC(C)CC#Cc1cnc2c(c1)C(=O)N([C@@H](C)CO)C[C@@H](C)[C@H](CN(C)C(=O)Cc1ccncc1)O2 | 107% (active)
8 | CNC[C@H]1OCCCC[C@@H](C)Oc2ccc(NS(C)(=O)=O)cc2C(=O)N([C@@H](C)CO)C[C@H]1C | 61.9%
9 | C[C@@H]1CN([C@@H](C)CO)C(=O)c2cc(C#Cc3ccccc3)cnc2O[C@H]1CN(C)C(=O)c1ccccn1 | 108% (active)
10 | C[C@@H]1CN([C@H](C)CO)C(=O)c2cc(NC(=O)c3ccccc3)ccc2O[C@@H](C)CCCCO[C@H]1CN(C)C(=O)c1ccncc1 | -20.8%
11 | Cn1cnc(S(=O)(=O)N2CCCCN3[C@@H](CO)[C@@H](c4ccc(C#CC5CCCC5)cc4)[C@@H]3C2)c1 | 54.8%
12 | CO[C@@H](CN(C)S(=O)(=O)c1cccc(Cl)c1)[C@H](C)CN([C@H](C)CO)S(=O)(=O)c1cccc(Cl)c1 | 71.5%
13 | O=C(CN1CCOCC1)N1CCCCN2[C@H](CO)[C@H](c3ccc(-c4ccccc4)cc3)[C@@H]2C1 | 102% (active)
14 | C[C@@H]1CCCCO[C@H](CN(C)Cc2ccccc2)[C@H](C)CN([C@@H](C)CO)C(=O)c2cc(NS(=O)(=O)c3ccccc3)ccc2O1 | 86%
15 | OC[C@H]1[C@H](c2ccc(-c3cccnc3)cc2)[C@H]2CN(Cc3ccccn3)CCCCN21 | 79.7%
16 | CNC(=O)C[C@H]1CC[C@H]2[C@@H](COc3ccc(NS(=O)(=O)c4ccc(F)cc4)cc3C(=O)N2C)O1 | 17.2%
17 | C[C@H]1CCCCO[C@@H](CN(C)Cc2ccc3c(c2)OCO3)[C@@H](C)CN([C@@H](C)CO)C(=O)c2cc(NS(=O)(=O)c3ccc(F)cc3)ccc2O1 | 73.3%
18 | C[C@@H]1CN([C@@H](C)CO)S(=O)(=O)c2ccc(C#Cc3ccc(F)cc3)cc2O[C@@H]1CN(C)CC1CC1 | 11.3%
19 | Cc1ccc(S(=O)(=O)Nc2ccc3c(c2)C(=O)N([C@H](C)CO)C[C@@H](C)[C@@H](CN(C)S(C)(=O)=O)OCCCC[C@@H](C)O3)cc1 | 29.2%
20 | C[C@@H]1CCCCO[C@H](CN(C)S(=O)(=O)c2cn(C)cn2)[C@H](C)CN([C@@H](C)CO)C(=O)c2cc(NC(=O)Nc3ccc(C(F)(F)F)cc3)ccc2O1 | 29.7%
21 | COCC(=O)N(C)C[C@@H]1Oc2ncc(C#Cc3ccccc3OC)cc2C(=O)N([C@@H](C)CO)C[C@H]1C | 113% (active)
22 | Cn1cnc(CCNC(=O)C[C@H]2CC[C@@H]3[C@H](COC[C@@H](O)CN3C(=O)Nc3ccc(Cl)cc3)O2)c1 | 33%

Row | Compound | inhibition
23 | O=C(C[C@@H]1CC[C@@H]2[C@H](COC[C@H](O)CN2S(=O)(=O)c2ccc(Cl)cc2)O1)N[C@@H]1CCN(Cc2ccccc2)C1 | 43.9%
24 | COc1ccc(S(=O)(=O)Nc2ccc3c(c2)C(=O)N([C@H](C)CO)C[C@@H](C)[C@H](CN(C)S(=O)(=O)c2ccc(Cl)cc2)OCCCC[C@@H](C)O3)cc1 | 87%
25 | CCC(=O)Nc1ccc2c(c1)OC[C@H](C)N(Cc1ccccc1OC)C[C@@H](C)[C@@H](OC)CN(C)C2=O | 32.5%
26 | C[C@H](CO)N1C[C@H](C)[C@@H](CN(C)S(=O)(=O)c2ccccc2)Oc2ncc(C#Cc3ccccc3F)cc2C1=O | 120% (active)
27 | C[C@@H]1CN([C@@H](C)CO)S(=O)(=O)c2ccc(C3=CCCC3)cc2O[C@@H]1CN(C)Cc1ccncc1 | 69.1%
28 | O=C(C[C@H]1CC[C@H](NC(=O)c2ccc3c(c2)OCO3)[C@H](CO)O1)NCc1ccc(Oc2ccccc2)cc1 | -47.4%
29 | C[C@@H]1CCCCO[C@@H](CN(C)Cc2ccc(C(=O)O)cc2)[C@H](C)CN([C@H](C)CO)C(=O)c2cc(NS(=O)(=O)c3cccs3)ccc2O1 | -101%
30 | O=C(Nc1ccccc1)N1CCCCN2[C@H](CO)[C@@H](c3ccc(-c4ccccc4F)cc3)[C@H]2C1 | 45.9%
31 | COc1ccc(NC(=O)N(C)C[C@H]2OCCCC[C@H](C)Oc3ccc(NS(C)(=O)=O)cc3C(=O)N([C@H](C)CO)C[C@@H]2C)cc1 | 42.5%
32 | COc1ccc(-c2ccc3c(c2)[C@@H]2[C@@H](CCN2C(=O)c2cccc(F)c2)[C@H](CO)N3)cc1 | 29.7%
33 | COCC(=O)N1CC[C@H]2[C@H](CO)Nc3ccc(-c4ccc(C(=O)N(C)C)cc4)cc3[C@H]21 | 90.6%
34 | CNC(=O)C[C@H]1CC[C@@H]2[C@H](COc3ccc(NC(=O)Nc4cccc(F)c4)cc3C(=O)N2C)O1 | 14.8%
35 | O=C(CN1CCOCC1)N1CCCCN2[C@@H](CO)[C@H](c3ccc(-c4ccccc4)cc3)[C@@H]2C1 | 112% (active)
36 | O=C(c1cnccn1)N1CC[C@@H]2[C@H](CO)Nc3ccc(-c4cccc(F)c4)cc3[C@@H]21 | 109% (active)
37 | CNC[C@H]1OCCCC[C@@H](C)Oc2ccc(NS(C)(=O)=O)cc2C(=O)N([C@H](C)CO)C[C@H]1C | 101% (active)
38 | C[C@H](CO)N1C[C@H](C)[C@@H](CN(C)S(=O)(=O)c2cccs2)OCc2ccccc2-c2ccccc2C1=O | 24.1%
39 | Cc1ccc(S(=O)(=O)N2C[C@@H](O)COC[C@@H]3O[C@H](CC(=O)NCc4ccc(Cl)c(Cl)c4)CC[C@H]32)cc1 | 97.5% (active)
40 | CCCNC(=O)N(C)C[C@@H]1Oc2ncc(C#Cc3ccccc3F)cc2C(=O)N([C@@H](C)CO)C[C@H]1C | 116% (active)
41 | CC(C)NC(=O)N1CCCCN2[C@@H](CO)[C@@H](c3ccc(C#C[C@@H](C)O)cc3)[C@@H]2C1 | 75.5%
42 | N#C[C@@H]1[C@@H](c2ccc(C3=CCCC3)cc2)[C@@H](CO)N1C(=O)C1CCCC1 | 34.1%
43 | O=C(Cc1ccccn1)NCC[C@H]1CC[C@H](NC(=O)Nc2ccc(F)cc2)[C@@H](CO)O1 | 10.8%
44 | CCNC(=O)C[C@H]1CC[C@@H](NC(=O)C2CCOCC2)[C@@H](CO)O1 | 40%

Row | Compound | inhibition
45 | CCCNC(=O)N1[C@@H]2c3ccc(-c4ccccc4OC)c(=O)n3C[C@H]1[C@H](CO)[C@H]2C(=O)N(C)C | 1.54%
46 | C[C@H]1CN([C@@H](C)CO)C(=O)c2cccc(NS(=O)(=O)c3cn(C)cn3)c2O[C@H]1CN(C)C(=O)Nc1ccc2c(c1)OCO2 | -234%
47 | C[C@@H](NC(=O)C[C@@H]1C[C@H]2c3cc(NC(=O)C4CCC4)ccc3O[C@H]2[C@@H](CO)O1)c1ccccc1 | -32.2%
48 | C[C@@H]1CN([C@H](C)CO)C(=O)c2cc(NC(=O)Nc3ccc(F)cc3)ccc2O[C@@H](C)CCCCO[C@H]1CN(C)Cc1ccc(Cl)c(Cl)c1 | 102% (active)
49 | COC(=O)C[C@@H]1CC[C@H]2[C@H](COc3ccc(NC(=O)c4cccs4)cc3C(=O)N2C)O1 | 2.22%
50 | C[C@@H]1CCCCO[C@H](CN(C)S(=O)(=O)c2ccccc2)[C@@H](C)CN([C@@H](C)CO)C(=O)c2cc(NS(=O)(=O)c3ccccc3)ccc2O1 | 78.8%
51 | C[C@@H](O)C#Cc1ccc([C@H]2[C@H](CO)N3CCCCN(C(=O)c4ccc(F)cc4)C[C@@H]23)cc1 | -25.9%
52 | C[C@@H]1CCCCO[C@H](CN(C)S(=O)(=O)c2cccs2)[C@H](C)CN([C@@H](C)CO)C(=O)c2cc(NS(=O)(=O)c3cccs3)ccc2O1 | -8.67%
53 | O=C(C[C@@H]1CC[C@H]2[C@@H](COC[C@H](O)CN2S(=O)(=O)c2ccc(F)cc2)O1)N[C@H]1CCN(Cc2ccccc2)C1 | 67.7%
54 | O=C(N[C@H]1CC[C@H](CCNS(=O)(=O)c2ccc(F)cc2)O[C@H]1CO)c1cccnc1 | 14.1%
55 | C[C@@H]1CN([C@H](C)CO)S(=O)(=O)c2ccc(C#CCN(C)C)cc2O[C@H]1CN(C)C(=O)CC1CC1 | 92.5%
56 | C/C=C/c1cnc2c(c1)C(=O)N([C@@H](C)CO)C[C@@H](C)[C@@H](CN(C)C(=O)C1CCOCC1)O2 | -31.5%
57 | C[C@@H]1CN([C@@H](C)CO)C(=O)c2cc(NC(=O)Nc3cccc4ccccc34)ccc2O[C@@H](C)CCCCO[C@H]1CN(C)Cc1ccccc1 | 112% (active)
58 | O=S(=O)(c1ccccc1)N1CCCCN2[C@@H](CO)[C@H](c3ccc(C#Cc4cccnc4)cc3)[C@@H]2C1 | 90.8%
59 | CCN1[C@@H]2c3ccc(C4=CCCC4)c(=O)n3C[C@@H]2[C@@H](CO)[C@@H]1C(=O)NCc1ccccn1 | 26.1%
60 | CC(C)C#Cc1ccc2c(c1)O[C@H](CN(C)CC1CCOCC1)[C@@H](C)CN([C@H](C)CO)S2(=O)=O | 93.8%
61 | C[C@@H]1CN([C@@H](C)CO)C(=O)CCCn2cc(nn2)CO[C@@H]1CN(C)S(=O)(=O)c1cccc(F)c1 | -8.28%
62 | C[C@@H]1CN([C@H](C)CO)C(=O)c2cc(NC(=O)Nc3cccc4ccccc34)ccc2O[C@H]1CN(C)C(=O)Nc1ccccc1 | 45.7%
63 | COc1cccc(NC(=O)C[C@@H]2CC[C@H]3[C@@H](COc4ccc(NC(=O)C5CCOCC5)cc4C(=O)N3C)O2)c1 | 24.1%
64 | Cc1noc(C)c1S(=O)(=O)N(C)C[C@@H]1Oc2ccc(NC(=O)Cn3cnnn3)cc2CC(=O)N([C@@H](C)CO)C[C@@H]1C | -16.4%
65 | COCC(=O)N(C)C[C@H]1[C@@H](c2ccc(-c3cccnc3)cc2)[C@H](CO)N1C(C)=O | 84.3%
66 | Cc1ccc(S(=O)(=O)N(C)C[C@@H]2Oc3c(NC(=O)c4nc5ccccc5s4)cccc3C(=O)N([C@H](C)CO)C[C@@H]2C)cc1 | 110% (active)
